Here are results for ten compounds from PubChem BioAssay (NCI).

About 83,000 compounds went through this panel and 20% of them were active in at least one assay; those are over-represented in the sample as a whole.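 Compound tested at a single concentration for 48 hours in 96-well plates; a percent growth value below 10 was scored as active.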 A number with no mark means an inactive call. Active and inactive are the calls of the source.

Among the test systems are OVCAR-8 ovarian; OVCAR-5 ovarian; OVCAR-4 ovarian; SK-OV-3 ovarian; IGROV1 ovarian; OVCAR-3 ovarian; HS 578T breast; NCI/ADR-RES ovarian; T-47D breast; BT-549 breast; MDA-MB-435 melanoma; SW-620 colon; MCF7 breast; HCT-116 colon; HCC-2998 colon; KM12 colon; RPMI-8226 leukemia.
Assay in all cases: NCI-60 one-dose screen, 48 h (100 = growth as untreated, 0 = no growth, -100 = all killed)
Holding throughout (settings): 10 µM unless noted

As for `Clc1ccccc1[C@@H]1C[C@@H]2Cc3cc(Br)c4ccccc4c3N1O2`, the growth was 61.1% with OVCAR-8 ovarian; 70.9% in the assay with OVCAR-5 ovarian; 49.9% in the assay on OVCAR-4 ovarian; 38.5% with SK-OV-3 ovarian; 48.7% in the assay on IGROV1 ovarian; -8.24% (active) in the assay with OVCAR-3 ovarian. Moreover, the growth in the assay on HS 578T breast was 28.4%; in the assay with NCI/ADR-RES ovarian it was 15.4%; in the assay with T-47D breast it was 65.3%; in the assay on BT-549 breast, 50.1%; with MDA-MB-435 melanoma, -32% (active); in the assay with SW-620 colon it was 16.6%. Also, the growth in the assay with MCF7 breast was 12.7%; in the assay with HCT-116 colon it was 20.3%; in the assay on HCC-2998 colon, 56.4%; with KM12 colon, 33.5%.
As for `O=C(O)c1ccccc1C(=O)OC1CCCC2CCCC21` (stereo not given), the growth is 111% in the assay with RPMI-8226 leukemia; 99.2% with OVCAR-5 ovarian; 112% in the assay with SK-OV-3 ovarian; 122% in the assay on OVCAR-3 ovarian; 99% in the assay on NCI/ADR-RES ovarian; 96.1% with T-47D breast. Moreover, the growth with MDA-MB-435 melanoma is 118%; with SW-620 colon it was 111%; with MCF7 breast it was 94.6%; in the assay on HCT-116 colon it was 112%; with HCC-2998 colon it was 98.5%; in the assay with KM12 colon it was 106%.
Consider `COc1ccccc1[C@H]1c2[nH]c3ccccc3c2C[C@H]2C(=O)N(CCCCCCC(=O)NO)CC(=O)N12`, for which the growth is 36.9% with OVCAR-8 ovarian; 26.4% with OVCAR-5 ovarian; 58.1% with OVCAR-4 ovarian; 61.7% in the assay on SK-OV-3 ovarian; 41.1% with IGROV1 ovarian; 48.2% in the assay on OVCAR-3 ovarian. Moreover, the growth was 53.6% in the assay with HS 578T breast; 72.4% in the assay on NCI/ADR-RES ovarian; 18.2% with T-47D breast; 67.8% in the assay on BT-549 breast; 45.4% in the assay with MDA-MB-435 melanoma; 15.6% in the assay on SW-620 colon. Moreover, the growth in the assay with MCF7 breast is 37.7%; with HCT-116 colon it was 18.3%; in the assay on HCC-2998 colon it was 38.9%; with KM12 colon it was 77.8%.
With `COc1cc(/C=C/C(=O)Nc2cccnc2Nc2cc(OC)c(OC)c(OC)c2)cc(OC)c1OC`, the growth is 84.1% with OVCAR-8 ovarian; 99.3% in the assay with OVCAR-5 ovarian; 92.7% in the assay with OVCAR-4 ovarian; 112% with SK-OV-3 ovarian; 112% in the assay with IGROV1 ovarian; 114% with OVCAR-3 ovarian. The growth in the assay with HS 578T breast is 96.6%; with NCI/ADR-RES ovarian, 83.5%; with T-47D breast, 100%; in the assay on BT-549 breast it was 96.7%; with MDA-MB-435 melanoma, 96.6%; in the assay on SW-620 colon, 99.1%. Besides, the growth with MCF7 breast was 87.9%; in the assay on HCT-116 colon it was 88.6%; with HCC-2998 colon, 97%; with KM12 colon it was 103%.
As to `Clc1ccc(-n2cnc3c(Cl)ncnc32)cc1Cl`, the growth in the assay with OVCAR-8 ovarian was 88%; with OVCAR-5 ovarian it was 82.5%; in the assay on OVCAR-4 ovarian it was 103%; in the assay with SK-OV-3 ovarian it was 99.8%; in the assay on IGROV1 ovarian, 54.6%; in the assay with OVCAR-3 ovarian it was 98.9%. The growth in the assay on NCI/ADR-RES ovarian was 107%; in the assay with T-47D breast it was 82.2%; with BT-549 breast, 90.3%; in the assay with MDA-MB-435 melanoma, 99.3%; in the assay on SW-620 colon, 78.6%; in the assay with MCF7 breast, 89.8%. In addition, the growth with HCT-116 colon was 61.1%; with HCC-2998 colon it was -75% (active); in the assay on KM12 colon, 95%.
For the compound `CC(C)c1ccc(C(=O)Nc2sc3c(CN(C)C)c(O)ccc3c2C(N)=O)cc1`, the growth is 51.5% in the assay on OVCAR-8 ovarian; 59.4% in the assay with OVCAR-5 ovarian; 48.5% in the assay on OVCAR-4 ovarian; 70.6% in the assay with SK-OV-3 ovarian; 27.3% in the assay with IGROV1 ovarian; 62.7% in the assay on OVCAR-3 ovarian. For the same compound, the growth in the assay with HS 578T breast was 69.1%; in the assay on NCI/ADR-RES ovarian it was 51.6%; in the assay on T-47D breast it was 54.2%; with BT-549 breast, 64.4%; in the assay on MDA-MB-435 melanoma, 63%; in the assay with SW-620 colon, -37.8% (active). The growth in the assay on MCF7 breast is -16.2% (active); in the assay with HCT-116 colon, -46.5% (active); in the assay on HCC-2998 colon it was -54.6% (active); in the assay with KM12 colon, 6.38% (active).
In the case of `CC/C=C\C=C/C(=O)N/C=C/CC1Cc2cccc(O)c2C(=O)O1` (stereo not given), the growth in the assay with OVCAR-8 ovarian was 90.5%; in the assay with OVCAR-5 ovarian, 91%; with OVCAR-4 ovarian, 80.2%; in the assay with SK-OV-3 ovarian, 63.9%; in the assay with IGROV1 ovarian, 79.1%; in the assay with OVCAR-3 ovarian it was 86%. Moreover, the growth with HS 578T breast was 50.7%; in the assay with NCI/ADR-RES ovarian, 57.2%; in the assay with T-47D breast, 67.2%; in the assay on BT-549 breast, 75.2%; in the assay with MDA-MB-435 melanoma, -52.1% (active); in the assay on SW-620 colon, 26.9%. Besides, the growth in the assay on MCF7 breast was 67.3%; with HCT-116 colon it was 33.8%; with KM12 colon, 42.1%.
For the compound `Cc1c(C)c(N2C(=O)C=CC2=O)c(C)c(C)c1N1C(=O)C=CC1=O`, the growth is 96.1% with OVCAR-8 ovarian; 91% in the assay with OVCAR-5 ovarian; 104% with OVCAR-4 ovarian; 114% in the assay on SK-OV-3 ovarian; 83.6% in the assay with IGROV1 ovarian; 45.1% in the assay on OVCAR-3 ovarian. Moreover, the growth in the assay with NCI/ADR-RES ovarian is 96.4%; in the assay with T-47D breast, 113%; in the assay on BT-549 breast, 110%; in the assay on MDA-MB-435 melanoma, 102%; in the assay on SW-620 colon it was 81.7%; with MCF7 breast, 103%. The growth in the assay on HCT-116 colon was 83%; in the assay with HCC-2998 colon it was 97.1%; in the assay with KM12 colon, 119%.
As for `Nc1ccccc1-c1ccc([N+](=O)[O-])cc1`, the growth was 75.3% in the assay on OVCAR-8 ovarian; 75% with OVCAR-5 ovarian; 63.2% with OVCAR-4 ovarian; 90.6% with SK-OV-3 ovarian; 56.2% in the assay on IGROV1 ovarian; 71.7% in the assay on OVCAR-3 ovarian. For the same compound, the growth in the assay with NCI/ADR-RES ovarian was 52.2%; in the assay with T-47D breast it was 38.6%; with BT-549 breast it was -33.9% (active); in the assay with MDA-MB-435 melanoma, 52.4%; with SW-620 colon it was 43.8%; in the assay on MCF7 breast, 40.1%. Besides, the growth is 60.1% in the assay on HCT-116 colon and 24.1% with KM12 colon.
With `O=[N+]([O-])c1cnc(Sc2ccncn2)c([N+](=O)[O-])c1`, the growth in the assay with OVCAR-8 ovarian was 97.3%; with OVCAR-5 ovarian, 102%; in the assay on OVCAR-4 ovarian, 97.8%; with SK-OV-3 ovarian, 97.2%; in the assay with IGROV1 ovarian, 117%; with OVCAR-3 ovarian, 55.1%. Also, the growth with HS 578T breast is 97.8%; in the assay with NCI/ADR-RES ovarian, 107%; with BT-549 breast, 111%; in the assay with MDA-MB-435 melanoma it was 91.1%; with SW-620 colon, 26.4%; in the assay with MCF7 breast, 56.1%. Moreover, the values for the growth in the assay with HCT-116 colon, with HCC-2998 colon and in the assay on KM12 colon were -59% (active), 102% and 107%, respectively.
